Screening data deposited in PubChem by several laboratories.
Bcl-xL primary: blocks human Bcl-xL binding to Bim BH3 peptide | 0.7% of 320,000 active | Q07817 | GST-Bcl-xL / FITC-Bim BH3 peptide fluorescence polarization | inhibition, % at 10.9 µM;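 active = inhibition above the mean of all tested compounds plus 3 SD, cutoff set per campaign, cut at about 30% in these data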;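 note: 0% = DMSO wells and 100% = unlabeled Bim-BH3 peptide competitor; inhibitors lower millipolarization by displacing the labeled peptide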
MEX-5 binding: C. elegans MEX-5 TCR-2 RNA binding activity. Q9XUB2. MEX-5/FITC-TCR2 RNA binding, fluorescence polarization; hits give low values. activity score (negative = inhibition of binding), % at 10 µM. 0.38% of 300,000 active;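 active = inhibition past about -25% in most replicates, and total fluorescence under double the plate's negative control median, limit read from the data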;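 note: 0% = DMSO and -100% = 5 µM competing unlabeled TCR2 RNA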
Target sequence (Q9XUB2 whole entry, looked up): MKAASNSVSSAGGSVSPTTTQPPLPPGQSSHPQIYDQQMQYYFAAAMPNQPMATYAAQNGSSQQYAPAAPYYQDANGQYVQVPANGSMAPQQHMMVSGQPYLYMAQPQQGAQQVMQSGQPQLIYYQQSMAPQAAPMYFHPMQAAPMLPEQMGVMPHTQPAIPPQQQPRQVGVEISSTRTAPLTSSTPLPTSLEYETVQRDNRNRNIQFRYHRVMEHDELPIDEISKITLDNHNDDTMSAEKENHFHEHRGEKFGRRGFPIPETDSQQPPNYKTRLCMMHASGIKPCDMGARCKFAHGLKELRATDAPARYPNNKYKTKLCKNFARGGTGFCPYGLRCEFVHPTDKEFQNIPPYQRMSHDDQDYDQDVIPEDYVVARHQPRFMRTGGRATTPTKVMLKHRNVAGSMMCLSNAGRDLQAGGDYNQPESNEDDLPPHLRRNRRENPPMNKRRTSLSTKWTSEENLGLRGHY
MCL1 BIM primary: MCL1-BIM-BH3 interaction inhibition (human). AID 2057. Q07820. inhibition, % at 10.9 µM. 0.68% of 320,000 active. GST-MCL1 / FITC-Bim-BH3 fluorescence polarization;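 active = inhibition above the mean inhibition of all tested compounds plus 3 SD, set per campaign, cut at about 40% in these data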;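 note: 0% = DMSO wells and 100% = unlabeled Bim-BH3 peptide control; higher means more loss of mP so more displacement of Bim peptide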
EBV gp42 block: EBV gp42 inhibition; Q1HVG2; Fluorescence polarization binding assay, mP read-out; inhibition, % (tested at 21.74 µM); 0.42% of 220,000 active; in the data active = inhibition above about 50%
GLD-1 TGE inh: GLD-1-TGE RNA interaction inhibition (C. elegans); 0.44% of 320,000 active; purified GLD-1 + fluorescein TGE RNA, fluorescence polarization; Q17339; inhibition, % at 5.96 µM; AID 2280;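 active = percent inhibition above a per-plate cutoff, the plate mean of test compounds plus 3 SD, cut at about 30% in these data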;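 note: 0% = DMSO wells with GLD-1 and probe and 100% = wells lacking GLD-1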
BCLXL inh confirm: Bcl-xL (human) inhibition, MCL1 counter-screen confirmation. GST-Bcl-xL / FITC-Bim BH3 peptide FP binding. AID 2166. inhibition, % at 10.9 µM. shares compounds with MCL1 BIM primary. 54% of 1,700 active;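 active = inhibition above a cutoff equal to the mean inhibition of all tested compounds plus 3 SD, cut at about 30% in these data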;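 note: 0% = DMSO wells and 100% = unlabeled Bim BH3 control peptide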
MCL1 BIM confirm: MCL1-BIM-BH3 interaction inhibition, confirmation. shares compounds with MCL1 BIM primary. GST-MCL1 / FITC-Bim-BH3 fluorescence polarization. inhibition, % at 10.9 µM. 61% of 1,700 active;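 active = inhibition above the average of all tested compounds plus 3 SD, cut at about 40% in these data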;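 note: 0% = DMSO wells and 100% = unlabeled Bim-BH3 control peptide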
Starred values were filed as active, the others as inactive; · = no result shown; + = active, no number. Hits are enriched below; roughly 1.3% of the tested compounds scored in any of these assays.

SMILES	Bcl-xL primary	MEX-5 binding	MCL1 BIM primary	EBV gp42 block	GLD-1 TGE inh	BCLXL inh confirm	MCL1 BIM confirm
O=C(Nc1ccc(Br)cn1)c1cccc2ccccc12	8	-1	10	·	-3	·	·
COc1ccc(-n2nc(C(=O)NCC(=O)NCc3ccc(F)cc3)c3ccccc3c2=O)cc1OC	-2	0	-3	·	7	·	·
Clc1ccc(C2=CC(c3ccco3)n3ncnc3N2)cc1 (stereo unspecified)	189*	-91*	+	80*	141*	51*	76*
COc1cccc(C(=O)OCC(=O)Nc2ccc(N3CCOCC3)cc2)c1	-1	·	-1	·	6	·	·
COc1ccc2c(c1)c(CC(=O)OCC(=O)O)c(C)n2C(=O)c1ccc(Cl)cc1	12	4	82*	-2	4	4	8
N#Cc1c(-c2ccc(Cl)cc2)cc(-c2cccs2)nc1SCC(=O)O	50*	2	73*	·	3	37*	53*
Oc1oc(-c2ccc(Br)cc2)nc1/C=N/c1ccccn1	3	-2	69*	-16	2	5	4
C=CCOc1c(Br)cc(C2C3=C(CCCC3=O)N(C)C3=C2C(=O)CCC3)cc1OCC	22	0	43*	6	10	7	23
CCOC(=O)Cc1csc(SCC(=O)NC2CCS(=O)(=O)C2)n1 (stereo unspecified)	-1	·	2	·	-3	·	·
O=c1c2c3c(sc2[nH]c(=S)n1Cc1ccco1)CCC3	8	1	48*	16	-2	17	41*
Cn1c(SCC(=O)Nc2ccc3nc(SCC(=O)NC4CC4)sc3c2)nnc1-c1ccccc1	3	-3	1	-15	5	·	·
Nc1c(NCc2ccccc2F)c(=O)[nH]c(=O)n1Cc1ccccc1	86*	-8	97*	10	93*	23	29
Cc1cc(-n2cnnn2)ccc1C(C)C	0	1	2	-13	5	·	·
Cc1ccc(S(=O)(=O)NC2CC(C)(C)NC(C)(C)C2)c(C)c1C	1	2	4	·	2	·	·
CCN(CC)c1ccc(/C=C/C(=O)c2ccc(Br)cc2)cc1	58*	-51*	61*	+	76*	62*	63*
COc1ccc(/C=C2\SC(=O)NC2=S)cc1OC	102*	-36*	122*	15	100*	38*	36
NC(=O)c1cccnc1Oc1ccc(Cl)cc1Cl	1	3	54*	-1	-3	6	-1
COC(=O)C1=C(C)N(Cc2ccccc2)C(=O)/C1=C\c1ccco1	6	0	4	-6	5	·	·
Cc1noc(/C=C/N(C)C)c1S(=O)(=O)N1CCCC(C(=O)N2CCCCC2)C1 (stereo unspecified)	72*	-1	66*	-19	32*	17	8
CC(=O)N/N=C/c1cc(C(C)(C)C)cc(/C=N/NC(C)=O)c1O	94*	2	89*	67*	156*	86*	115*
COc1ccc(N2CCN(CCNC(=O)CCC(=O)NNc3nc4ccccc4c4nc(C)nn34)CC2)cc1	3	2	-1	·	5	·	·
O=C(CCCN1C(=O)/C(=C/c2ccco2)SC1=S)Nc1ccccc1C(=O)O	40*	-17	83*	-12	-1	39*	73*
COC(=O)c1c(=O)n(O)c2ccc(OC)cc2[n+]1[O-]	169*	-30*	198*	98*	146*	138*	178*
CSc1nc2sc3c(c2c(=O)[nH]1)CCCC3	-2	0	-5	-20	1	·	·
COCCCNC(=O)/C(C#N)=C/c1ccc(OCC(=O)O)c(OC)c1	16	-10	57*	10	7	20	33
CN(Cc1nc2ccccc2c(=O)[nH]1)C(=O)c1ccc(NC(=O)CSc2nnnn2C)cc1	1	·	44*	·	5	1	0
O=c1[nH]cnc2sc3c(c12)CN(Cc1ccccc1)CC3	73*	1	58*	·	-9	22	17
CC(=O)N(c1ccccc1C)C1CCCC1	4	-2	-3	-14	-4	·	·
